Measured values reported in PubChem BioAssay (EPA / NIEHS).
Values joined by “and” are separate entries in the source; they are usually repeats but may differ in a detail not shown here. Equal entries are not always repeated. Results filed as inconclusive are left out. Where a structure was tested more than once in an assay, its records may differ in their call. Active and inactive are the calls of the source. How the source made its calls, unless noted: active means hit-call score of the fitted dose curve at least 0.9, where 1 is the maximum; inconclusive means response in the unintended direction; inactive means score below 0.9.

Legend:
[1] = molecular target: human Peroxisome Proliferator-activated Receptor alpha (PPARa), PPARA (gene 5465) (UniProt Q07869); assay: ATG_PPARa_TRANS: Attagene TRANS-FACTORIAL HepG2 Assay for human Peroxisome Proliferator-activated Receptor alpha (PPARa) (AID 2283001);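 on AC50: potency for gain of reporter signal over DMSO so agonist or activator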
human Peroxisome Proliferator-activated Receptor alpha (PPARa), PPARA (gene 5465), sequence (Q07869 whole entry, looked up, the tested form may be a part): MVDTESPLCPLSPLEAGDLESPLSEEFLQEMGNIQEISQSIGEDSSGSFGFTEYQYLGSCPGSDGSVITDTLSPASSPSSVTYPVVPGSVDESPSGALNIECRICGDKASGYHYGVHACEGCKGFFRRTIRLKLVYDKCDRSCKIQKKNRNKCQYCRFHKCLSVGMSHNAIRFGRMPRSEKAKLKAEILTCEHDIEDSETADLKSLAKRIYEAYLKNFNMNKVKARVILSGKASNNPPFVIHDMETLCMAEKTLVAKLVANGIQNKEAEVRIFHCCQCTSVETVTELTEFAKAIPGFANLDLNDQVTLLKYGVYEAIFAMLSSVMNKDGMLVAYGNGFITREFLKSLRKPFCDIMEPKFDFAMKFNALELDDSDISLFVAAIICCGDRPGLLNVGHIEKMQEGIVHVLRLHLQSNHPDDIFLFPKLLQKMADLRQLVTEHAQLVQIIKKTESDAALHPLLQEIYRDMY
Method in brief: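 Reporter transcripts quantified by RT-PCR plus capillary electrophoresis after 24 h treatment, fitted upward relative to DMSO. Cells: human HepG2 transiently carrying multiple GAL4-UAS reporter units driven by NR-Gal4 chimeras.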

[2] = molecular target: human Peroxisome Proliferator-activated Receptor delta (PPARd), PPARD (gene 5467) (UniProt Q03181); assay: ATG_PPARd_TRANS: Attagene TRANS-FACTORIAL HepG2 Assay for human Peroxisome Proliferator-activated Receptor delta (PPARd) (AID 2283002)
human Peroxisome Proliferator-activated Receptor delta (PPARd), PPARD (gene 5467), sequence (Q03181 whole entry, looked up, the tested form may be a part): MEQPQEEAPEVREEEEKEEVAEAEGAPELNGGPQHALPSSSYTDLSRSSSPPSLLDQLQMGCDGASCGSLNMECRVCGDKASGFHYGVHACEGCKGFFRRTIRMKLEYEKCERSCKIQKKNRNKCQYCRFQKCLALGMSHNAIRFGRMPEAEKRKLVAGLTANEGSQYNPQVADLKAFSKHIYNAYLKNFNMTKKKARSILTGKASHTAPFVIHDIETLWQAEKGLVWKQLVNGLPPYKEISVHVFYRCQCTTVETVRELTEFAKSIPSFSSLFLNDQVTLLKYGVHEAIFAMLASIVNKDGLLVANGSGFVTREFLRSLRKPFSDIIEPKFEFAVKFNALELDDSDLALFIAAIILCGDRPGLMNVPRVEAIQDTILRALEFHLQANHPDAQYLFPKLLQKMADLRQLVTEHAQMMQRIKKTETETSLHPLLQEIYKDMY
Method in brief: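 Transient HepG2 transfection (multiple GAL4-UAS RTUs, chimeric receptor-Gal4); 24 h dosing; total RNA → oligo(dT) RT → PCR → 6-FAM primer extension → HpaI cut → CE. Positive direction vs DMSO.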

[3] = read-out: Intercellular Adhesion Molecule 1 (ICAM1), ICAM1 (gene 3383); assay: BSK_3C_ICAM1: BioMAP Diversity Plus: 3C Assay for Intercellular Adhesion Molecule 1 (ICAM1) Biomarker Activity (AID 2283003; active means hit-call score of the fitted dose curve at least 0.9, where 1 is the maximum; inactive means score below 0.9); settings: primary human endothelial cells (HUVEC); actives raise or lower the signal
Method in brief: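 ELISA readout of ICAM1 in human umbilical vein endothelial cells in the 3C system, taken 24 h post-dose. Gain or loss of signal versus DMSO was fitted in both directions, with SRB total-protein staining run in parallel.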

[4] = molecular target: human Retinoic Acid Receptor beta (RARb), RARB (gene 5915) (UniProt P10826); assay: ATG_RARb_TRANS: Attagene TRANS-FACTORIAL HepG2 Assay for human Retinoic Acid Receptor beta (AID 2283004)
human Retinoic Acid Receptor beta (RARb), RARB (gene 5915), sequence (P10826 whole entry, looked up, the tested form may be a part): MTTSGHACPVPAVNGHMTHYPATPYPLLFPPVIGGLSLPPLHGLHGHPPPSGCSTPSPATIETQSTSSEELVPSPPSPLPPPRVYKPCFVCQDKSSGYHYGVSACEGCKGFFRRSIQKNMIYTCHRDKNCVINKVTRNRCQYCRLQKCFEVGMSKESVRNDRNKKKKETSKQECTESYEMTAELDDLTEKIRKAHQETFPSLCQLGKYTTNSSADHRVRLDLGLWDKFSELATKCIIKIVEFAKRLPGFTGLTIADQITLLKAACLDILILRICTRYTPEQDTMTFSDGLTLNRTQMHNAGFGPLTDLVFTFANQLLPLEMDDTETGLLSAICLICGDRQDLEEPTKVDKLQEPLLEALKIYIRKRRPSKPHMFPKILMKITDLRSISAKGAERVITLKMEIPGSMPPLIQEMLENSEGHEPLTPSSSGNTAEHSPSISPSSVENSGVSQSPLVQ
Method in brief: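 Readout is reporter mRNA induction: RNA reverse-transcribed, PCR-amplified, FAM-labelled, HpaI-cut and resolved by capillary electrophoresis. Transiently transfected HepG2 cells carrying exogenous NR–Gal4 chimeras were dosed for 24 h; activity fitted upward relative to DMSO.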

[5] = molecular target: Retinoic acid receptor alpha (Homo sapiens) (UniProt P10276); assay: ATG_RARa_TRANS: Attagene TRANS-FACTORIAL HepG2 Assay for human Retinoic Acid Receptor alpha (RARa) (AID 2283005)
Retinoic acid receptor alpha (Homo sapiens), sequence (P10276 whole entry, looked up, the tested form may be a part): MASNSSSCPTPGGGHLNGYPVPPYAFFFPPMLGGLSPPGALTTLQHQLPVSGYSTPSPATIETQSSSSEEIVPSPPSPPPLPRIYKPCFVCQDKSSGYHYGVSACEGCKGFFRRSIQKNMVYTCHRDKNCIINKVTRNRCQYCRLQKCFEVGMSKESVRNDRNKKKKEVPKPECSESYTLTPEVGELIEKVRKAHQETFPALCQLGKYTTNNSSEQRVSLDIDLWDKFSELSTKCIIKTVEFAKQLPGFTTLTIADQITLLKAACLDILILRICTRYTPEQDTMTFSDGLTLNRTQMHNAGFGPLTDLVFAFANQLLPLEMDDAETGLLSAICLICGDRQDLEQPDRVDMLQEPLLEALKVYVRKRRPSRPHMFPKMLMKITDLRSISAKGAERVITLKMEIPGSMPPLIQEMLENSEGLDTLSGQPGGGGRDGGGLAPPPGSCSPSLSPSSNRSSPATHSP
Method in brief: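 Reporter transcripts, measured by RT-PCR with fluorescent labeling and capillary electrophoresis after 24 h dosing, reflect activity of an exogenous human RARa–GAL4 fusion in transiently transfected HepG2. Fitted for increase relative to DMSO.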

[6] = BSK_3C_Proliferation: Cell Proliferation Assessment in the BioMAP Diversity Plus: 3C Assay (AID 2283006; active means hit-call score of the fitted dose curve at least 0.9, where 1 is the maximum; inactive means score below 0.9;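 on AC50: potency may reflect either rise or fall in cell number versus DMSO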); settings: primary human endothelial cells (HUVEC)
Method in brief: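 Proliferation as total protein: sulforhodamine B (0.1%) stain of TCA-fixed subconfluent human umbilical vein endothelial cells, absorbance 560 nm, 48 h after dosing. Activity fitted in both directions against DMSO baseline.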

[7] = molecular target: Nuclear receptor subfamily 1 group I member 2 (Homo sapiens) (UniProt O75469); assay: ATG_PXR_TRANS: Attagene TRANS-FACTORIAL HepG2 Assay for human Pregnane X Receptor (PXR) (AID 2283008)
Nuclear receptor subfamily 1 group I member 2 (Homo sapiens), sequence (O75469 whole entry, looked up, the tested form may be a part): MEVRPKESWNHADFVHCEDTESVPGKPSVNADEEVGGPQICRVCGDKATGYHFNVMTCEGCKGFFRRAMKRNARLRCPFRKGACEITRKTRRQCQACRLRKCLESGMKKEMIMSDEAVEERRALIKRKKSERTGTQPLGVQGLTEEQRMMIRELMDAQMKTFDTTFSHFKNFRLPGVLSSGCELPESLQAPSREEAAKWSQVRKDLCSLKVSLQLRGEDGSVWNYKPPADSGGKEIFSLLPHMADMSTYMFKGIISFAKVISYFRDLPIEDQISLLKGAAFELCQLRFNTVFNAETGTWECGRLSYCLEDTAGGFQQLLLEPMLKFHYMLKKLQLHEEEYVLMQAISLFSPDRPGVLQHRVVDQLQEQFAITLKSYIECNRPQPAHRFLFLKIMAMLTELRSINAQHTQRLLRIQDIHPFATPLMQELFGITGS
Method in brief: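 Multiplexed TRANS reporter panel in HepG2; this component tracks PXR-Gal4-driven reporter mRNA after 24 h dosing, measured by RT-PCR with capillary electrophoresis fluorescence, fitted against DMSO.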

[8] = molecular target: human Retinoic Acid Receptor gamma (RARg), RARG (gene 5916) (UniProt P13631); assay: ATG_RARg_TRANS: Attagene TRANS-FACTORIAL HepG2 Assay for human Retinoic Acid Receptor gamma (RARg) (AID 2283009)
human Retinoic Acid Receptor gamma (RARg), RARG (gene 5916), sequence (P13631 whole entry, looked up, the tested form may be a part): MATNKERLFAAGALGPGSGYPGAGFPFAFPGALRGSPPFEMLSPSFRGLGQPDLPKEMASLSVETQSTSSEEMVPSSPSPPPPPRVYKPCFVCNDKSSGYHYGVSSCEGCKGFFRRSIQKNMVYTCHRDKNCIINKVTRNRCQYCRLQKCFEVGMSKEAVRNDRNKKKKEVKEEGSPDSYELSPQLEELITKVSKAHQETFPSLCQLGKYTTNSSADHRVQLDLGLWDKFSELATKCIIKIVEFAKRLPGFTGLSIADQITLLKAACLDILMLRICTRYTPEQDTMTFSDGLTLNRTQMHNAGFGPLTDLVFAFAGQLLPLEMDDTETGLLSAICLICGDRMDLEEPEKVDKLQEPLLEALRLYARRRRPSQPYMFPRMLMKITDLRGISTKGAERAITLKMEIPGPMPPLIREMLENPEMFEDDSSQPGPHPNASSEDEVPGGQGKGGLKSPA
Method in brief: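 Transactivation of exogenous RARg-Gal4 fusion measured as reporter transcript induction after 24 h in transfected HepG2 cells. RNA reverse-transcribed, amplified, fluorescently labeled and resolved by capillary electrophoresis; increase relative to DMSO.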

[9] = molecular target: human RAR-related Orphan Receptor beta (RORb), RORB (gene 6096) (UniProt Q92753); assay: ATG_RORb_TRANS: Attagene TRANS-FACTORIAL HepG2 Assay for human RAR-related Orphan Receptor beta (RORb) (AID 2283010);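 on AC50: potency for increased reporter mRNA meaning activation of RORb-Gal4 chimera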
human RAR-related Orphan Receptor beta (RORb), RORB (gene 6096), sequence (Q92753 whole entry, looked up, the tested form may be a part): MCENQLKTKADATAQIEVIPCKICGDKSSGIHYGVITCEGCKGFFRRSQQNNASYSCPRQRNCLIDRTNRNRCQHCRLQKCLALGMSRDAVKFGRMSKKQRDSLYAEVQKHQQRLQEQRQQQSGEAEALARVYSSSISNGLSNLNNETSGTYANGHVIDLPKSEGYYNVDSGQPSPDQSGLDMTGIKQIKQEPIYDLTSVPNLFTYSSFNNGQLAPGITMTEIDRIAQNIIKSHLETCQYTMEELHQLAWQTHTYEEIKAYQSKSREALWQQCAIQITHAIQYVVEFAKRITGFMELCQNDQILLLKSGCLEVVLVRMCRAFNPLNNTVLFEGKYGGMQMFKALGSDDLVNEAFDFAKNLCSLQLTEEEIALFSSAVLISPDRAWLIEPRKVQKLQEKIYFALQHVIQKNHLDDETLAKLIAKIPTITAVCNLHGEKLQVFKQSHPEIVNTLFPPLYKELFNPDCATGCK
Method in brief: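 Read-out is reporter mRNA induction, quantified by RT-PCR with fluorescent capillary electrophoresis, 24 h post-dose in transiently transfected HepG2 expressing exogenous NR-Gal4 chimera. Activity fitted upward versus DMSO.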

[10] = molecular target: Peroxisome proliferator-activated receptor gamma (Homo sapiens) (UniProt P37231); assay: ATG_PPARg_TRANS: Attagene TRANS-FACTORIAL HepG2 Assay for human Peroxisome Proliferator-activated Receptor-gamma (PPARg) (AID 2283007)
Peroxisome proliferator-activated receptor gamma (Homo sapiens), sequence (P37231 whole entry, looked up, the tested form may be a part): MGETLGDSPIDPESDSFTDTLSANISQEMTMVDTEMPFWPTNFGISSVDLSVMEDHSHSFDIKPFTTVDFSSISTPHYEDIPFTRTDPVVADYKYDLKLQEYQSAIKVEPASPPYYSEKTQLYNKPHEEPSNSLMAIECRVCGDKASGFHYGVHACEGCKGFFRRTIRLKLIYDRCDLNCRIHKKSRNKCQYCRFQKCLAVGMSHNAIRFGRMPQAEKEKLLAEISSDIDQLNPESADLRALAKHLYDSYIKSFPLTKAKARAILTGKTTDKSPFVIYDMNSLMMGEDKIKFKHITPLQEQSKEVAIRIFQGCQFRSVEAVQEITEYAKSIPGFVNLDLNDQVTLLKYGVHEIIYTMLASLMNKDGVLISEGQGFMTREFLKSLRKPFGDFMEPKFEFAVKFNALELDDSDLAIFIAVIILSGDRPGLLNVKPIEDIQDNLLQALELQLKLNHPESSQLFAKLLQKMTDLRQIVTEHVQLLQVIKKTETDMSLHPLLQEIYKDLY
Method in brief: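 After 24 h of chemical exposure, transfected HepG2 cells carrying PPARγ-Gal4 chimera reporter constructs are lysed for RNA. Reporter transcripts are measured by RT-PCR and capillary electrophoresis with fluorescent labelling, and gain of signal is fitted versus DMSO.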

Measured: AC50

CCCCCCCCCCCCO
active: [3] 36.2 µM | [6] 30.2 µM
not listed: [10]
inactive: all other assays above

c1ccc(C[n+]2cccc3ccccc32)cc1
not listed: [4] | [5] | [9]
inactive: all other assays above

CCCCOC(=O)CC(CC(=O)OCCCC)(OC(C)=O)C(=O)OCCCC
active: [6] 31.5 µM | [10] 16.2 µM and 8.69 µM | [7] 3.1 µM
inactive: [1] | [2] | [3] | [7]

CCCOC(=O)c1cc(O)c(O)c(O)c1
active: [1] 27.7 µM | [6] 10.5 µM | [10] 31.8 µM
inactive: [2] | [3] | [7] | [8]

c1ccc2ccccc2c1
inactive: [1] | [3] | [4] | [6] | [7] | [9]

O=c1[nH]sc2ccccc12
inactive: [1] | [2] | [10] | [9]
active: [3] 18.2 µM | [6] 1.55 µM

CC(C)(O)c1ccc(CNC(=O)c2cccnc2Oc2ccc3nonc3c2)cc1
active: [1] 1.08 µM | [10] 27 µM | [7] 10.5 µM
not listed: [5] | [9]
inactive: all other assays above

NCc1cccc(C2CCN(C(=O)c3ccc(C#Cc4ccccc4F)o3)CC2)c1
inactive: [2]
active: [1] 0.909 µM | [3] 30.1 µM | [6] 8.67 µM | [10] 1.33 µM | [7] 8.45 µM

O=c1c(-c2ccc(O)cc2)coc2cc(O)cc(O)c12
inactive: [2] | [3] | [5] | [7] | [8] | [9]
active: [1] 24.2 µM and 100 µM and 25.6 µM | [6] 8.1 µM | [10] 32.7 µM [middle of 4 runs] | [7] 24.2 µM | [9] 27.4 µM

O=C(O)Cc1cc(I)c(Oc2ccc(O)c(I)c2)c(I)c1
active: [6] 9.41 µM | [7] 19.4 µM
inactive: [1] | [2] | [3] | [4] | [7]

CCCCCCCCCCCO
active: [1] 100 µM | [2] 166 µM | [3] 36.8 µM | [6] 34.2 µM | [10] 62.9 µM
inactive: [7]

Cc1ncc(CO)c(CO)c1O
inactive: [1] | [2] | [3] | [6] | [10] | [7]

O=C(Nc1ccc(Cl)cc1)Nc1ccc(Cl)c(Cl)c1
active: [6] 2.04 µM
not listed: [5] | [9]
inactive: all other assays above

COCC(C)OCC(C)OCC(C)O (stereo unspecified)
inactive: [1] | [2] | [3] | [6] | [7]

CCCCOC(=O)c1ccc(O)cc1
inactive: [1] | [2] | [3] | [6] | [10] | [7] | [8]
active: [10] 39.9 µM and 54 µM and 27.3 µM

O=CCCCC=O
active: [6] 25.1 µM
not listed: [4] | [5] | [8]
inactive: all other assays above
